# Reference: PubChem BioAssay (NCATS)
# Several values for one entry are separate records, joined by “and”; a condition that tells them apart may be missing. Equal entries are not always repeated. Records with an inconclusive call do not appear. Where a call stands in place of a potency, no number is given. A number with no mark means an inactive call. Activity calls are given as the source filed them. Calls come from the whole dose curve; as a rule, active = well fitted inhibition curve with a large enough effect; inconclusive = small, poorly fitted or top-dose-only effect; inactive = flat fitted curve, though single readings scatter. Peptide text beside a SMILES is read from it.
# System: Zika virus NS2B-NS3 protease
# Assay: Primary screen GU AMC qHTS for Zika virus inhibitors (AID 1347154); note: nearly all actives have a fitted effect of over 70% in size
# Settings: Zika NS2B-NS3 unlinked protease, AMC fluorogenic substrate; series mostly up to 54.1 µM; activity change, negative = inhibition: at the top concentration
# Summary of the method: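 Unlinked Zika NS2B hydrophilic domain–NS3 protease complex at 25 nM in 10 mM Tris-HCl pH 8.0, 0.01% Tween 20, with an AMC peptide substrate. Fluorescence change (340/450 nm) over 15 min at room temperature, normalized to controls, fitted to 4-parameter Hill.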
# Potency is the fitted concentration of half-maximal effect.
SMILES,"activity change, negative = inhibition",Potency
COc1c(O)cc2c(c1O)[C@@H]1O[C@H](CO)[C@@H](O)[C@H](O)[C@H]1OC2=O,-3.82%,–
Cn1c(NCCN(CCO)CCCc2ccc([N+](=O)[O-])cc2)cc(=O)n(C)c1=O,–,inactive
CCCCCCCCOc1ccccc1C(=O)Nc1ccc(C(=O)OCC[N+](C)(CC)CC)cc1,-3.64%,–
CC(C)[C@H](N)C(=O)OCCOCn1cnc2c(=O)[nH]c(N)nc21,–,inactive
CCN(CC)CCOc1ccc(Cc2ccccc2)cc1,–,inactive
CNC[C@@H](O)[C@@H](O)[C@H](O)[C@H](O)CO,5.14%,–
Oc1ccc(OCc2ccccc2)cc1,–,inactive
CC(C)(S)[C@@H](N)C(=O)O,5.39%,–
CN(C)C(=O)COC(=O)Cc1ccc(OC(=O)c2ccc(N=C(N)N)cc2)cc1,–,inactive
O=C(CS(=O)Cc1ccco1)NCC=CCOc1cc(CN2CCCCC2)ccn1 (configuration not stated),4.72%,–
CN(c1nccc(=O)[nH]1)C1CCN(c2nc3ccccc3n2Cc2ccc(F)cc2)CC1,–,inactive
CN1C(C(=O)Nc2ccccn2)=C(O)c2sccc2S1(=O)=O,–,inactive
N=C(N)c1ccc2cc(OC(=O)c3ccc(N=C(N)N)cc3)ccc2c1,–,inactive
Cc1ccc(C)c(OCCCC(C)(C)C(=O)O)c1,–,inactive
CC(C)[N+]1(C)[C@@H]2CC[C@H]1CC(OC(=O)C(CO)c1ccccc1)C2 (some centres not stated),8.78%,–
N=C(N=C(N)N)N1CCOCC1,–,inactive
COC(=O)N[C@H](C(=O)N[C@@H](Cc1ccccc1)[C@@H](O)CN(Cc1ccc(-c2ccccn2)cc1)NC(=O)[C@@H](NC(=O)OC)C(C)(C)C)C(C)(C)C,–,inactive
Nc1cc(C(Cl)=C(Cl)Cl)c(S(N)(=O)=O)cc1S(N)(=O)=O,–,inactive
COC1=C(OC)C(=O)C(CCCCCCCCCCO)=C(C)C1=O,–,inactive

SMILES,"activity change, negative = inhibition",Potency
Nc1ccc(S(N)(=O)=O)cc1,–,inactive
CC(C)c1ccc2oc3nc(N)c(C(=O)O)cc3c(=O)c2c1,–,15.8 µM (active)
COc1cc2nc(N3CCN(C(=O)C4CCCO4)CC3)nc(N)c2cc1OC (configuration not stated),–,31.6 µM (active) and 24.1 µM (active)
O=C(O)c1cc(=O)c2c(OCC(O)COc3cccc4oc(C(=O)O)cc(=O)c34)cccc2o1,–,inactive
Cc1ccc(S(=O)(=O)NC(=O)NN2CC3CCCC3C2)cc1 (configuration not stated),–,inactive
CCOC(=O)c1c(C)n(C)c2ccc(O)cc12,–,inactive
Nc1cccc2c1CN(C1CCC(=O)NC1=O)C2=O (configuration not stated),–,inactive
CCOC(=O)C1=C[C@@H](OC(CC)CC)[C@H](NC(C)=O)[C@@H](N)C1,-0.505%,–
CC1Cc2ccccc2N1NC(=O)c1ccc(Cl)c(S(N)(=O)=O)c1 (configuration not stated),–,inactive
COC(=O)[C@H](Cc1ccccc1)NC(=O)[C@@H](N)CC(=O)O (H-Asp-Phe-OMe),–,inactive
COCCCN1CCC(NC(=O)c2cc(Cl)c(N)c3c2OCC3)CC1,–,inactive
C=CCc1cc(OC)c(O)c(C(=O)NCCO)c1,-23.2%,–
CCCc1cc(=O)[nH]c(=S)[nH]1,–,inactive
CC1=C(C)C(=O)C(C(CCCCCC(=O)O)c2ccccc2)=C(C)C1=O (configuration not stated),–,inactive
Cc1cc2cc3c(C)cc(=O)oc3c(C)c2o1,–,inactive
COC(=O)C1=C(C)NC(C)=C(C(=O)OC(C)C)C1c1cccc2nonc12 (configuration not stated),–,inactive
O=C(NC(Cc1cc(=O)[nH]c2ccccc12)C(=O)O)c1ccc(Cl)cc1 (configuration not stated),–,inactive
CC(C)Oc1ccc2c(=O)c(-c3ccccc3)coc2c1,–,inactive
